Measured values taken from PubChem BioAssay AID430 (Sanford-Burnham Center for Chemical Genomics, 2006).
Among all 63,000 compounds or so, about 1,100 (1.7%) were called active. Rule as the data show it: active = cytotoxicity above about 50%; inactive = the rest. The full list was thinned out, with actives kept by preference. Entries with a potency or affinity are not part of this list.

test: HPDE-C7 pancreatic duct cell viability loss – fluorescence, HTS (AID 430); conditions: HPDE-C7 pancreatic duct cells viability, at 10 µM, stronger effect = higher value;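 also: cells exposed to compound for 48 hours before viability readout; 0% = vehicle and 100% = reference cytotoxic drug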

| SMILES | cytotoxicity |
| --- | --- |
| O=S(=O)(NCCOc1ccc(F)cc1)c1ccc2c(c1)OCCO2 | -5.3% (inactive) |
| CCOC(=O)CCC(=O)Nc1ccc(S(=O)(=O)N2CCCC2)cc1 | -1.2% (inactive) |
| COc1ccccc1NC(=O)c1ccc(Cl)c(S(=O)(=O)N2CCOCC2)c1 | -10.1% (inactive) |
| COc1cc(C2c3c(-c4cc(C)cc(C)c4O)n[nH]c3C(=O)N2CCCO)cc(OC)c1OC (configuration not stated) | 0.6% (inactive) |
| O=C(Nc1ccc2snnc2c1)N1CCN(c2ccccc2)CC1 | -24.9% (inactive) |
| Clc1ccccc1CNc1ncnc2nc[nH]c12 | 3.9% (inactive) |
| CCOC(=O)C1=C(C)NC(C)=C(C(=O)OCC)C1C(=O)OCC(=O)N1CCC(C)CC1 | 0% (inactive) |
| O=C(CCN1CCN(CCC(=O)c2ccccc2)CC1)c1ccccc1 | -22.9% (inactive) |
| OC(COc1c(Cl)cc(Cl)cc1Cl)CN1CCCCC1 (configuration not stated) | 7.4% (inactive) |
| O=C(CSc1nc2ccccc2c(=O)n1Cc1ccco1)NCc1ccccc1 | 58.8% (active) |
| COC(=O)c1cc2occc2n1CC(=O)Nc1ccc(OC)c(OC)c1 | -0.3% (inactive) |
| COc1ccc(Cl)c(Cn2c(NCC(C)O)nc3c2c(=O)n(C)c(=O)n3C)c1 (configuration not stated) | -9.9% (inactive) |
| CCOc1ccc(NS(=O)(=O)c2cc(Cl)ccc2OC)cc1 | -8.2% (inactive) |
| Cc1ccccc1NC(=O)N1CCCC(c2nc(-c3ccc(C(C)C)cc3)no2)C1 (configuration not stated) | 33.3% (inactive) |
| COc1ccc(Nc2cc(=O)n(C3CCCCC3)c(=O)[nH]2)c(OC)c1 | -11.4% (inactive) |
| Cc1cc(NC(=O)c2cnn3c(C(F)F)cc(-c4ccccc4)nc23)no1 | -6.1% (inactive) |
| N#Cc1cc(Oc2cccc3cccnc23)c(-n2nnc3ccccc32)cc1C#N | 63.7% (active) |
| COc1ccc(OC)c(-c2nc(C)sc2CC(=O)O)c1 | -6.4% (inactive) |
| CC1(C)OC(=O)C(=CNc2cccc(C(=O)O)c2)C(=O)O1 | -20.6% (inactive) |
| CSCc1nnc(NC(=O)c2ccc(S(=O)(=O)N(CC(C)C)CC(C)C)cc2)o1 | 62.4% (active) |
| Cc1ccc2c(c1)c1c3n2CCN(C(=O)C2CC2)C3CCC1 (configuration not stated) | -6.9% (inactive) |
| Cc1ccc(NC(=O)CS(=O)CC(=O)Nc2cccc(C)c2C)cc1F (configuration not stated) | -15.9% (inactive) |
| O=C1CC(c2ccncc2)c2cc3c(cc2N1)OCCO3 (configuration not stated) | -10.2% (inactive) |
| Cc1ccc(NC(=O)N2CCC(C(=O)NCCC3=CCCCC3)CC2)cc1 | -6.2% (inactive) |
| CCOc1ccc(Nc2cc(C)nc(-n3nc(C)cc3C)n2)cc1 | 49.1% (inactive) |

| SMILES | cytotoxicity |
| --- | --- |
| CCN1C(=O)c2cccc3c(NC(=O)c4ccc5c(c4)OCCO5)ccc1c23 | 84.7% (active) |
| COc1cc(C(=O)Nc2ccccn2)cc(OC)c1OC | 5.4% (inactive) |
| CCC1C(O)=C(c2ccccn2)C(=N)N1c1ccccc1 (configuration not stated) | 0.3% (inactive) |
| O=C(c1ccc(Br)o1)N1CCN(Cc2ccc3c(c2)OCO3)CC1 | -8.7% (inactive) |
| CC1=C(C(=O)Nc2ccccc2)C(c2ccco2)C(C#N)=C(SCC(=O)Nc2cccc(C)c2C)N1 (configuration not stated) | 67% (active) |
| CCC(NC(C)C)C(O)c1ccc(O)c(O)c1 (configuration not stated) | 15.3% (inactive) |
| CCOC(=O)c1[nH]c2ccc(F)cc2c1NC(=O)CN1CCc2cc(OC)c(OC)cc2C1 | -3.8% (inactive) |
| Cc1ccc(-c2nnc(SCc3ccccc3F)o2)cc1 | 1.8% (inactive) |
| O=C(CSc1nnc(C23CC4CC(CC(C4)C2)C3)o1)Nc1ccc(N2CCOCC2)c(Cl)c1 | -10% (inactive) |
| COc1ccc(-n2c(NC(=O)c3ccco3)c(C#N)c3nc4ccccc4nc32)cc1 | 5.6% (inactive) |
| O=C(Nc1ccccc1Cl)c1c(F)c(F)c(F)c(F)c1F | -8.2% (inactive) |
| CC(NC(=O)NCCCn1ccnc1)(C(F)(F)F)C(F)(F)F | 9.8% (inactive) |
| NC1=NC(c2cn(-c3ccccc3)nc2-c2cccs2)n2c(nc3ccccc32)N1 (configuration not stated) | 54.9% (active) |
| C=CCOC(=O)C1=C(C)NC(SCC(=O)N(CC)CC)=C(C#N)C1c1ccco1 (configuration not stated) | 12.7% (inactive) |
| Cc1ccc(/C(O)=C2\C(=O)C(=O)N(c3cc(C)on3)C2c2cccc(Br)c2)cc1 (configuration not stated) | 49.9% (inactive) |
| COc1ccc(C2=CC(c3sccc3C)n3nnnc3N2)cc1 (configuration not stated) | 12.4% (inactive) |
| Cn1c(N2CCN(c3ccccn3)CC2)nc2c1c(=O)n(Cc1ccc(Cl)cc1)c(=O)n2C | 66.4% (active) |
| CCOc1ccc2[nH]c(=O)c(CN(Cc3ccccc3)C(=O)N3CCCC3)cc2c1 | -4.5% (inactive) |
| COc1ccc(C(=O)O)cc1F | -2.5% (inactive) |
| Cc1nc2ccccc2c2oc(C(=O)N3CCc4ccccc43)cc12 | 0.3% (inactive) |
| CCN(C(=O)c1coc(=O)c(Br)c1)c1ccc2c(c1)OCO2 | 74.4% (active) |
| Cc1cc(NC(=O)c2ccc(S(=O)(=O)N(C)C)cc2)no1 | -5.2% (inactive) |
| C=CCN(CC=C)S(=O)(=O)c1ccc2nc(NC(=O)C(C)C)sc2c1 | 76.7% (active) |
| O=c1cc(-c2ccccc2)c2ccccc2[nH]1 | -20.9% (inactive) |
| Cc1cc2c(c(=O)n1CCN(C)C)C(c1ccc(Cl)cc1)C(C#N)=C(N)O2 (configuration not stated) | -13.8% (inactive) |

| SMILES | cytotoxicity |
| --- | --- |
| O=C(NCCSCc1ccco1)Nc1ccc(Cl)cc1 | -8.4% (inactive) |
| Cn1c(=O)n(C)c2cc(NS(C)(=O)=O)ccc21 | -29.4% (inactive) |
| CCN1CCN(c2ncc(C(=O)Nc3cc(Cl)ccc3OC)c3ccccc23)CC1 | 82.5% (active) |
| ONC(=Nc1ccccc1)C(=Nc1ccccc1)NO | 0.4% (inactive) |
| Cc1onc(-c2ccccc2)c1C(=O)Nc1cccc2nsnc12 | -11.7% (inactive) |
| CCn1c(C(=O)NCc2cccnc2)cc2sc(Cl)cc21 | 1.8% (inactive) |
| Cc1cccc(OCCn2c(=O)n(C)c3ccccc32)c1 | -3.7% (inactive) |
| Cc1ccc2c(c1)c1c3n2CCN(C(=O)CN2CCN(C)CC2)C3CCC1 (configuration not stated) | 42.4% (inactive) |
| Cc1nc2ccccc2c(=O)n1/N=C/c1ccc(O)cc1 | 33.8% (inactive) |
| CCOc1ccccc1NC(=O)CSc1nnc(CNC(=O)c2ccco2)o1 | 6.4% (inactive) |
| CC1CCCCN1S(=O)(=O)c1ccc(NC(=O)c2cccs2)cc1 (configuration not stated) | 52.1% (active) |
| CN(CCNC(=O)Cn1c(=O)sc2ccccc21)Cc1ccccc1 | 10.4% (inactive) |
| C1CCN(c2nc(N3CCCCC3)nc(N3CCNCC3)n2)CC1 | 2.9% (inactive) |
| CCOC(=O)CNS(=O)(=O)CCN1C(=O)c2ccccc2C1=O | -14.2% (inactive) |
| Cc1nc(-c2ccccc2)cc(N2CCCC2)n1 | -14.7% (inactive) |
| COc1cc2c(=O)n(-c3ccc(C)cc3)c(=O)n(CC(=O)c3ccc4c(c3)OCO4)c2cc1OC | 6.8% (inactive) |
| Cc1cc(=O)[nH]c(SCC(=O)NCc2ccco2)n1 | -38.4% (inactive) |
| COc1cccc(C2=CC(c3ccc(OC)c(OC)c3OC)n3nnnc3N2)c1 (configuration not stated) | -3.9% (inactive) |
| COC(=O)C1=C(CSCc2ccco2)NC(=O)NC1c1cc(C)ccc1C (configuration not stated) | -3.6% (inactive) |
| CCNC(=O)N1C(=O)C2(OCCO2)c2ccccc21 | -15.9% (inactive) |
| CC(=O)c1sc(NC(=O)C2(F)C(F)(F)C(F)(F)C(F)(F)C(F)(F)C2(F)F)nc1C | 52.4% (active) |
| O=C(COC(=O)C1c2ccccc2Oc2ccccc21)NC1CCS(=O)(=O)C1 (configuration not stated) | -3.2% (inactive) |
| COc1ccc(-n2c(Cc3cccn3C)nnc2SCC(=O)NC2CCCC2)cc1 | -16% (inactive) |
| N#Cc1ccccc1Cn1c(=O)n(Cc2ccc(C(=O)NCc3ccco3)cc2)c(=O)c2ccccc21 | 7.9% (inactive) |
| O=C(c1cccs1)N1CCC(c2ccccc2)C1 (configuration not stated) | 5.4% (inactive) |

| SMILES | cytotoxicity |
| --- | --- |
| Cc1nc(Nc2nc(-c3ccccc3)cc(=O)[nH]2)nc2ccccc12 | 52.3% (active) |
| Cc1ccc(/C(O)=C2/C(=O)C(=O)N(Cc3cccnc3)C2c2ccccn2)cc1 (configuration not stated) | 10.4% (inactive) |
| CC1(C)Cc2ccccc2-c2nc(NCCO)n(-c3ccccc3)c(=O)c21 | -0.1% (inactive) |
| O=C(CN(Cc1ccc2c(c1)OCO2)C(=O)c1cnsn1)NC1CCCC1 | 7% (inactive) |
| Cc1nc2sc3c(c2c2nnc(SCC(=O)NCc4ccco4)n12)CCCC3 | -3.2% (inactive) |
| COc1ccc(C(CC(=O)O)NC(=O)COc2ccccc2)cc1OC (configuration not stated) | -11.8% (inactive) |
| COC(=O)c1c(NC(=O)c2ccoc2C)sc2c1CCC2 | -21% (inactive) |
| NC1(N)OC(CN2C(=O)c3ccccc3C2=O)CS1 (configuration not stated) | -15% (inactive) |
| CCn1c(C(O)c2ccccc2)nc2ccccc21 (configuration not stated) | -4.3% (inactive) |
| CCSc1cc(C2C(C#N)=C(N)OC(C)=C2C(=O)OC)c(C)o1 (configuration not stated) | 3.5% (inactive) |
| CC(=O)NC1CC2CCCC(C1)N2S(=O)(=O)c1ccccc1 (configuration not stated) | -17.7% (inactive) |
| Cc1ccc(-c2cc(C(=O)N3CCN(c4ncccn4)CC3)c3ccccc3n2)cc1 | 57.3% (active) |
| Cc1ccc(N2C(=O)CC(N(O)C3CC(=O)N(c4ccc(C)cc4)C3=O)C2=O)cc1 (configuration not stated) | 14.1% (inactive) |
| Cn1c(=O)c(C(=O)NC2CCCCCCC2)c(O)c2ccccc21 | 9.6% (inactive) |
| Oc1ccc(CNc2ccccc2)c2cccnc12 | 34.7% (inactive) |
| COc1ccc(C)cc1S(=O)(=O)NC1CCCC1 | 8.4% (inactive) |
| COC(=O)c1ccccc1NC(=O)c1ccc(-c2ccccc2F)o1 | 88.4% (active) |
| CCCc1cc(C(N)=O)c(NC(=O)C2CCCO2)s1 (configuration not stated) | -5.1% (inactive) |
| Cc1ccc2[nH]c(=O)c(CN(Cc3nnnn3C3CCCC3)C3CCCCC3)cc2c1 | 9.3% (inactive) |
| COc1ccc(C2C3=C(CC(C)(C)CC3=O)Nc3n[nH]c(C)c32)cc1 (configuration not stated) | -9.3% (inactive) |
| N#CC1=C2SCN(c3ccccc3)CN2C(=O)CC1c1cccs1 (configuration not stated) | -3.1% (inactive) |
| COc1ccc(NC(=O)c2ccc(COc3ccccc3Br)o2)cc1OC | 36.6% (inactive) |
